Compound activity: PubChem, National Center for Advancing Translational Sciences (NCATS)
GLP-1R agonist – agonists of human GLP-1 receptor; AID 624172; hit rate 0.007% among 380,000; Potency, µM (highest dose often 45.6 µM), hits mostly activators; HEK293 GLP-1R CRE-luciferase, luminescence, 4-6 h; cells express a hypersensitive GLP-1R form
GLP1R cytotox – cytotoxic in the GLP-1 receptor inverse agonist counter-screen. HEK293 cAMP-luciferase reporter cells, luminescence, 24 h. Potency, µM (series often up to 38.3 µM), actives largely listed as inhibitors. hit rate 0.13% among 410,000. AID 624418;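 note: loss of luciferase light is scored as toxicity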
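Step one: seed cells (200 cells/uL, DMEM with 10% Nu serum, 1% pen-strep). Step two: 12-hour incubation at 37 deg C. Step three: pin 23 nL compound, incubate 24 hr. Step four: add luciferase reagent, read luminescence 12 min later.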
GLP-1R inv ag – acts as inverse agonist at human GLP-1 receptor | hit rate 1.6% among 410,000 | HEK293 GLP-1R CRE-luciferase, luminescence, 24 h; GLP-1R form is constitutively active | AID 624417 | Potency, µM (top dose mostly 38.3 µM), usual class: inhibitors | P43220; note: nearly all actives have a fitted effect of over 55% in size
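Inverse agonism was detected as reduced cAMP-driven luciferase luminescence after 24 h compound treatment. The cells were HEK293 clones expressing constitutively active human GLP-1R with the reporter. Reporter-only and GPR119 cell lines served as counterscreen controls.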
TSHR antag – antagonists of human thyroid stimulating hormone receptor; P16473; TSHR-expressing cells, TSH-stimulated cAMP HTRF, 2 h; active compounds read low; activity change, negative = inhibition, % at 11.5 µM; hit rate 0.2% among 330,000; AID 504810;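 active = activity change below a set negative limit, meaning inhibition stronger than a set level, cut at about -70% in these data; inconclusive = activity change between two set negative limits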
Target sequence (P16473 whole entry, looked up): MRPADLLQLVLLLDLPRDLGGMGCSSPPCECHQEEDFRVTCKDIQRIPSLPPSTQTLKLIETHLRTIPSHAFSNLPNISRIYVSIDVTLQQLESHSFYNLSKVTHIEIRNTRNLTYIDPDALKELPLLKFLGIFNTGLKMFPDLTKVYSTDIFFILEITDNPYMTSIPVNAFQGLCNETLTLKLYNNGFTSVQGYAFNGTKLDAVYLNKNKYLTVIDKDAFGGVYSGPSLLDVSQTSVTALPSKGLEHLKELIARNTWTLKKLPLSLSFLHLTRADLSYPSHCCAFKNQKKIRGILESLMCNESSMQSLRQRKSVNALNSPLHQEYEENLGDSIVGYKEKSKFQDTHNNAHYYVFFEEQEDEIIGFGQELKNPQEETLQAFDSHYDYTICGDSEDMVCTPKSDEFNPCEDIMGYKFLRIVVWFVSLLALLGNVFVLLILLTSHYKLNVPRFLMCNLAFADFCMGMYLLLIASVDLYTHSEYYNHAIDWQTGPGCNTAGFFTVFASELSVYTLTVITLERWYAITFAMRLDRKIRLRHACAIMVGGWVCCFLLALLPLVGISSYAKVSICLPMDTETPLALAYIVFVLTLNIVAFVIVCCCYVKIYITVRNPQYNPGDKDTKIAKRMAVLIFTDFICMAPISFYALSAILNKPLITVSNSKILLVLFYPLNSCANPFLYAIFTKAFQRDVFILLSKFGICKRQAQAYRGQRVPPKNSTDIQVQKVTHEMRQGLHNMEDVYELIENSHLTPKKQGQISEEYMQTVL
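Antagonism was scored as loss of TSH-driven cAMP in TSHR cells, stimulated with 4nM TSH (EC80) for 2 hours at 37 deg C and detected by homogeneous HTRF competition immunoassay.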
PTHR1 ag – agonists of human PTHR1 parathyroid hormone receptor | Q03431 | HEK293 GP2 PTHR1 cells, GloSensor cAMP luminescence, 1 h | Potency, µM (doses to about 115 µM), hits mostly activators | hit rate 0.075% among 410,000 | AID 743266; note: nearly all actives have a fitted effect of over 55% in size
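HEK-293-derived GP2 cells expressing PTHR1 and a GloSensor cAMP reporter, 3,000/well, plated overnight, given luciferin plus IBMX (each 0.5 mM as added) for 1 h at 37 °C, then compound for 1 h at 37 °C. Luminescence was read after 15 min at room temperature.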
Hits are given with their value; 0 = inactive; ? = inconclusive; - = not tested or not shown; ! = a repeat was not active; [ ] = remark or other dose. In the library only some 1.8% were active in any assay of this set; here they are far more common. Unless noted, calls come from the whole dose curve; as a rule, active = well fitted curve in the direction sought with a large enough effect; inconclusive = small, poorly fitted or top-dose-only effect, or another doubt; inactive = no such curve, though single readings can be large; an effect the other way counts as inactive or inconclusive.

SMILES | GLP-1R agonist | GLP1R cytotox | GLP-1R inv ag | TSHR antag | PTHR1 ag
CCOc1cc(CNC2CCCC2)cc(Cl)c1OCc1ccc(F)cc1 | 0 | 0 | ? | 0 | 0
CCc1cccc(NC(=O)Cn2c(=O)n(CC3CCC(C(=O)NC)CC3)c(=O)c3sccc32)c1 (centres undefined) | - | 0 | 0 | - | 0
COc1cc2ccccc2cc1C(=O)N/N=C/c1ccc2c(c1)OCO2 | 0 | ? | 6.3µM | 0 | 0
COc1ccc2c(c1)C1=NN(/C(C)=C/C(C)=O)C(c3ccc(F)cc3)C1CC2 (centres undefined) | 0 | 0 | 0 | 0 | 0
Cc1cc(-c2nc3ncccc3o2)ccc1NC(=O)c1ccc(Cl)cc1 | - | 0 | 0 | - | 0
COc1ccc(-n2c(-c3ccc(C)cc3)cc3c2CC(C)(C)CC3=O)c(OC)c1 | - | 0 | ? | - | 0
Cc1ccc(/C=C/C(=O)N2CC(C)CC(C)C2)o1 (centres undefined) | 0 | ? | 10µM | 0 | 0
CC(Oc1ccc(Cl)cc1C(N)=O)C(=O)N1CCc2ccccc21 (centres undefined) | 0 | 0 | 0 | 0 | 0
COc1ccc(-c2nc3ccccc3n2Cc2ccc(C(C)C)cc2)cc1 | 0 | 0 | 10µM | - | 0
O=C1C=C(N2CCCCC2)c2ccccc2C1=O | 0 | 10µM | ? | - | 0
CC(NC(=O)c1ccc([N+](=O)[O-])o1)C12CC3CC(CC(C3)C1)C2 (centres undefined) | 0 | 0 | 0 | ? | 0
COc1ccc(-c2cccc([C@H]3[C@@H]4C=CC[C@@H](C)[C@@H]4C(=O)N3Cc3ccccc3)c2)cc1 | 0 | 0 | ? | 0 | 0
CC(C)(C)OC(=O)N1CCC2(CC1)Oc1ccc(F)cc1C(=O)C21CC(c2ccccc2)=NO1 (centres undefined) | 0 | 0 | 11µM | - | 0
COc1ccccc1Cc1c(C2CCCCC2)nc2ccc(Cl)cn12 | 0 | ? | 3.55µM | - | 0
CCN1C=C(Cc2ccc(OC)cc2)C2=C(C1)C(c1ccc(OC)cc1)C(C#N)=C(N)O2 (centres undefined) | 0 | 0 | 6.3µM | 0 | 0
COc1ccc(S(=O)(=O)N2CCCCC2)cc1NC(=O)CNc1ccccc1C(C)=O | 0 | 0 | ? | 0 | 0
Cc1cccc(/C=C2\Sc3ccc(C(=O)NCC4CCCO4)cc3N(C)C2=O)c1 (centres undefined) | 0 | 0 | 13µM | 0 | 0
O=C(Nc1cc(Cl)ccc1O)c1cc2nc(-c3ccc4c(c3)OCO4)cc(C(F)(F)F)n2n1 | - | 0 | 0 | - | 0
CCN(c1ccccc1)S(=O)(=O)c1cc(C(=O)Nc2ccc(Br)cc2)ccc1F | 0 | 0 | 2.5µM | 0 | 0
CCCC1(C)C(C#N)(C#N)C1(C#N)C#N | - | - | - | 0 | -
O=C(NCc1ccccc1)c1cccc(COc2ccc3c(c2)CCC3)c1 | 0 | 0 | 4.5µM | 0 | 0
O=C(NCCc1ccccc1)c1oc2ccccc2c1COc1ccccc1 | 0 | 0 | 3.2µM | 0 | 0
CN(C)C(CNC(=O)c1cc(S(=O)(=O)N(C)c2ccc(F)cc2)ccc1Cl)c1ccco1 (centres undefined) | 0 | 0 | ? | 0 | 0
O=C(Oc1cccc2cccnc12)c1ccc(N2C(=O)C3C4CCC(C4)C3C2=O)cc1 (centres undefined) | 0 | 3.2µM | 2.8µM | 0 | 0
O=C1C2C3CCCC3=C3CCCC3C2C(=O)N1c1ccc(Cl)cc1 (centres undefined) | 0 | 0 | 0 | 0 | 0
SMILES | GLP-1R agonist | GLP1R cytotox | GLP-1R inv ag | TSHR antag | PTHR1 ag
CCN(CC)CCNC(=S)Nc1ccc2nc(N3CCN(CC)CC3)cc(C)c2c1 | 0 | ? | 2.51µM | 0 | 0
Cc1ccc(CNC(=O)CCCn2c(=O)[nH]c3ccc(Br)cc3c2=O)cc1 | 0 | 0 | 0 | - | ?
O=C(c1ccoc1)N1CCC2(CC1)Oc1ccc(F)cc1C(=O)C21CC(c2ccccc2)=NO1 (centres undefined) | 0 | 0 | 0 | 0 | 0
COc1ccc(N2CCN(c3oc(-c4ccc(COc5cccc(C)c5)o4)nc3C#N)CC2)cc1 | - | 0 | 0 | - | 0
Cc1c(NC(=O)c2ccc(Cl)cc2)cc(C(C)C)c(O)c1S(=O)(=O)c1ccccc1 | 0 | 0 | ? | - | 0
COc1ccc(N(C)C(=O)c2ccc3nc(-c4ccccc4)c(-c4ccccc4)nc3c2)cc1 | 0 | 0 | 6.3µM | 0 | 0
CC(C)NCCOCCSc1ccc(Cl)cc1 | 0 | 0 | 13µM | 0 | 0
CCN1CCN(Cc2ccc(NC(=O)c3cc(NC(=O)c4cnnc5ccccc45)cc(OC)c3)cc2C(F)(F)F)CC1 | 0 | ? | 8.91µM! | 0 | 0
CCCC(=O)NC(c1ccco1)c1c(O)ccc2ccccc12 (centres undefined) | 0 | 0 | ? | 0 | 0
Cc1ccccc1CNC(=O)CCSCc1cnn(-c2ccccc2)c1-n1cccc1 | - | 0 | 10µM | - | 0
CC(NCc1cccc(OCc2ccccc2)c1)C(O)c1ccccc1 (centres undefined) | 0 | ? | 8.9µM | 0 | 0
CCCc1ccc2oc(C(=O)NCCN3CCCC(O)C3)c(C)c2c1 (centres undefined) | 0 | 0 | 10µM | 0 | 0
CCn1c(SCC(=O)c2cc(C)n(-c3ccc(C(=O)OC)cc3)c2C)nnc1-c1cccnc1 | 0 | 0 | 11µM | 0 | 0
COc1ccc(OCC(=O)Nc2ccc(N3CCOCC3)c(Cl)c2)cc1 | 0 | 0 | 0 | 0 | 0
COc1cc2c(cc1Cl)/C(=C\CCN(C)C)c1ccccc1S2 | 0 | ? | 10µM | 0 | 0
O=C(NCC(c1ccco1)N1CCCC1)c1cc2cc(Cl)ccc2o1 (centres undefined) | 0 | 0 | 10µM | 0 | 0
CCCCN1C(=S)NC[C@@H]1Cc1cccc2ccccc12 | 0 | ? | ? | 0 | 0
CC[C@]12c3[nH]c4cc(-c5ccco5)ccc4c3CCN1C(=O)[C@@H](CC(=O)NCCC1=CCCCC1)C[C@@H]2C(=O)N1CCN(C(=O)c2ccco2)CC1 | 0 | 0 | 7.9µM | 0 | 0
O=C(CCC1N=C2c3ccccc3N=C(SCc3cccc(F)c3)N2C1=O)NCc1cccs1 (centres undefined) | - | 0 | ? | - | 0
Cc1ccc(CCNC(=O)c2cccc(Nc3nc4ccccc4nc3-n3nc(C)cc3C)c2)cc1 | - | 0 | 0 | - | 0
Cc1ccc(OCC(=O)Nc2ccc(S(=O)(=O)N(C)C3CCN(C)CC3)cc2)c(C)c1 | 0 | 0 | 2.2µM | 0 | 0
COc1ccc(CNc2oc(COc3cccc(C)c3)nc2C#N)cc1 | - | 0 | ? | - | 0
CC1CC(C)CN(C(=O)C(C)N2CCN(S(=O)(=O)c3ccc(C(F)(F)F)cc3)CC2)C1 (centres undefined) | 0 | 0 | 10µM | - | 0
O=C(CNC(=S)N(Cc1ccccc1)Cc1ccccc1F)NCc1ccccc1 | 0 | 0[0.307 µM] | 0[0.307 µM] | 0 | 0
Cc1ccc(OCc2cc(C(=O)NC(C)Cc3cnccn3)no2)cc1C (centres undefined) | 0 | 0 | 0 | 0 | 0
SMILES | GLP-1R agonist | GLP1R cytotox | GLP-1R inv ag | TSHR antag | PTHR1 ag
COc1ccc(Sc2nc3ccccc3n3c(C(F)(F)F)nnc23)cc1 | 0 | 0 | 0 | 0 | 0
O=C(CSc1c2c(nc3ccccc13)CCC2)Nc1ccc(F)cc1 | - | 0 | ? | - | 0
CC(C(=O)Nc1ccc(OC(F)(F)F)cc1)N1Cc2ccccc2C1=O (centres undefined) | - | 0 | ? | - | 50µM
CCC(Cn1nnc2ccccc2c1=O)NC(=O)Nc1ccc(C)cc1C (centres undefined) | - | 0 | 0 | - | ?
O=C1CC(N(CCc2ccccc2)C(=S)Nc2ccccc2)C(=O)N1c1ccc(Br)cc1 (centres undefined) | 0 | ? | ? | 0 | 0
Oc1ccc(CNc2ccccc2)c2cccnc12 | 0 | ? | 6.3µM | 0 | 0
